Assays:
Test in all cases: PBM binding z-score (relative to random genomic background probes); higher = stronger binding; sequences stand for … in GC…GCGATTGACAGCGTAGAATGAAGG
[1] = system: FXR:RXRa (NR concentration 270 nM, RXRa partner concentration 90 nM)
Summary of the method: (§1)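 For binding z-scores, the reference was random background probes on custom Agilent 4×180K protein-binding microarrays. These arrays were incubated 1 h with ligand-free nuclear receptor dimers in PBS pH 7.4, 2% milk, 0.02% Triton X-100, 1 mM DTT, 0.2 mg/mL BSA and 0.4 mg/ml salmon testes DNA. Fluorescence was scanned after antibody detection of each partner (one per run) and regression-normalized.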

[2] = system: LXRa:RXRa (NR concentration 270 nM, RXRa partner concentration 90 nM)
Summary of the method: as §1

[3] = system: LXRa homodimer (NR concentration 270 nM)
Summary of the method: as §1

[4] = system: LXRb:RXRa (NR concentration 270 nM, RXRa partner concentration 90 nM)
Summary of the method: as §1

[5] = system: LXRb homodimer (NR concentration 270 nM)
Summary of the method: as §1

[6] = system: PPARa:RXRa (NR concentration 270 nM, RXRa partner concentration 90 nM)
Summary of the method: as §1

[7] = system: PPARg:RXRa (NR concentration 180 nM, RXRa partner concentration 90 nM)
Summary of the method: as §1

[8] = system: PPARg:RXRa 270nM:90nM, anti-RXR (NR concentration 270 nM, RXRa partner concentration 90 nM)
Summary of the method: as §1

[9] = system: PPARg:RXRa 30nM:10nM, anti-RXR (NR concentration 30 nM, RXRa partner concentration 10 nM)
Summary of the method: as §1

[10] = system: PPARg:RXRa 90nM:30nM, anti-RXR (NR concentration 90 nM, RXRa partner concentration 30 nM)
Summary of the method: as §1

[11] = system: PPARg:RXRa DBDmut IVT, anti-RXR (DBD mutation: RXRa K156A/R161A, NR concentration 270 nM, RXRa partner concentration 90 nM)
Summary of the method: as §1

[12] = system: PPARg:RXRa IVT, anti-PPARg (NR concentration 270 nM, RXRa partner concentration 90 nM)
Summary of the method: as §1

[13] = system: PPARg DBDmut:RXRa IVT, anti-PPARg (DBD mutation: PPARg1 K132A/R137A, NR concentration 270 nM, RXRa partner concentration 90 nM)
Summary of the method: as §1

[14] = system: PPARg DBDmut IVT, anti-PPARg (DBD mutation: PPARg1 K132A/R137A, NR concentration 270 nM)
Summary of the method: as §1

[15] = system: PPARg homodimer (NR concentration 180 nM)
Summary of the method: as §1

[16] = system: PXR:RXRa (NR concentration 270 nM, RXRa partner concentration 90 nM)
Summary of the method: as §1

[17] = system: PXR homodimer (NR concentration 270 nM)
Summary of the method: as §1

[18] = system: RARa:RXR (NR concentration 270 nM, RXRa partner concentration 90 nM)
Summary of the method: as §1

[19] = system: RARa homodimer (NR concentration 270 nM)
Summary of the method: as §1

[20] = system: RARb:RXRa (NR concentration 270 nM, RXRa partner concentration 90 nM)
Summary of the method: as §1

Row | Sequence | PBM binding z-score [1] | PBM binding z-score [2] | PBM binding z-score [3] | PBM binding z-score [4] | PBM binding z-score [5] | PBM binding z-score [6] | PBM binding z-score [7] | PBM binding z-score [8] | PBM binding z-score [9] | PBM binding z-score [10] | PBM binding z-score [11] | PBM binding z-score [12] | PBM binding z-score [13] | PBM binding z-score [14] | PBM binding z-score [15] | PBM binding z-score [16] | PBM binding z-score [17] | PBM binding z-score [18] | PBM binding z-score [19] | PBM binding z-score [20]
1 | CCTTACGGGTCACTGACAGGTTATAACATTTGGA | 5.58 | 4.49 | 0.519 | 3.76 | 0.0468 | 5.18 | 4.66 | 4.61 | 1.74 | 3.38 | 3.56 | 3.86 | 0.537 | 0.266 | 2.85 | 3.67 | 0.294 | 4.67 | 1.52 | 3.9
2 | AGAACGAGGGCACGCTGAGTTGATACCAGAGTAG | 0.816 | 0.364 | -0.278 | 0.0367 | -0.613 | 1.76 | 2.2 | 1.8 | 0.433 | 1.03 | 4.16 | 3.75 | 0.259 | -0.00374 | 0.189 | 1.25 | 0.342 | 0.748 | -0.804 | 2.36
3 | TTACCAAGGCGAAGGTCGTTGATCCCTCTGTAGA | 1.8 | 1.55 | -0.229 | 1.43 | -0.992 | 2.44 | 3.98 | 5.81 | 3.02 | 5.86 | 0.0514 | 1.72 | -0.587 | -0.677 | 1.25 | 1.16 | 0.0255 | 1.26 | -0.525 | 0.787
4 | CGAACTAGGCCAAGGACAGTGAATCTCCGCACGC | -0.241 | -0.713 | -0.191 | -0.883 | -0.975 | 1.04 | 1.69 | 1.53 | -0.0892 | 0.672 | 6.24 | 4.83 | 0.31 | -0.452 | -0.431 | -0.557 | -0.632 | -0.45 | -0.416 | 0.81
5 | CGAACGAGGGTATGAGTTGATAGCAAATGCCGAT | -0.386 | -0.2 | -0.268 | -0.396 | -0.567 | -0.124 | 0.652 | 0.353 | -0.0706 | 0.292 | 0.876 | 0.397 | 0.137 | 0.369 | -0.383 | -0.238 | 0.0824 | -0.307 | 0.157 | 0.117
6 | CCTAGTTTGTCAGGAGGTCACACACCGGATATGA | 3.37 | 3.76 | 3 | 3.64 | 1.48 | 4.17 | 2.45 | 3.15 | 1.26 | 2.39 | 1.14 | 2.9 | 1.37 | 1.6 | 4.45 | 4.63 | 1.7 | 5.02 | 2.79 | 3.46
7 | CCTAGTTGGTCAGGAGGTCACCCACCGGATATGA | 3.56 | 3.31 | 1.59 | 3.13 | 0.503 | 4.04 | 2.76 | 3.87 | 1.01 | 2.98 | 0.575 | 3.28 | -0.921 | -0.185 | 3.43 | 4.07 | 1.23 | 4.11 | 1.53 | 3.61
8 | TAGCCTAGGTCATTCAGGGGCGAGTATAGAAAGC | 5.04 | 5.21 | 0.875 | 3.77 | 1.13 | 3.69 | 2.21 | 2.4 | 0.501 | 1.61 | 1.58 | 3.05 | 0.363 | 0.38 | 1.3 | 4.17 | -0.00215 | 3.55 | 0.172 | 3.89
9 | GCGACTGGGGCAAGGCAGGTTACCATAAGGTTGG | -0.183 | 0.247 | -0.418 | -0.0825 | -0.867 | 0.979 | 0.978 | 0.49 | -0.677 | 0.000745 | 3.58 | 3.12 | 0.704 | -0.934 | 0.688 | 0.207 | -0.567 | 0.854 | -0.915 | 0.95
10 | ATCGAAAGGTCGACGAGGTTAGTATACACCGTTT | 4.41 | 3.75 | 0.309 | 3.11 | 0.782 | 4.33 | 2.6 | 3.04 | 0.863 | 2.24 | 0.568 | 1.88 | 1.2 | 0.625 | 1.24 | 4.03 | 2.16 | 3.97 | 0.691 | 3.86
11 | CGTCCAAGGTCAATCCTAGGTCAGTGAAAGCATT | 7.14 | 5.85 | 3.44 | 4.8 | 1.43 | 5.47 | 4.38 | 4.75 | 1.43 | 3.63 | 3.45 | 4.04 | 0.153 | 0.742 | 6.19 | 5.13 | 0.983 | 6.44 | 1.8 | 5.33
12 | CGTCCAAGATCAAGGTCAGTGAAAGAGACTCGAA | 1.53 | 1.53 | 0.459 | 1.7 | -0.296 | 2.7 | 0.906 | 1.19 | 0.0233 | 0.76 | 1.25 | 1.67 | -0.223 | -0.447 | 1.25 | 1.82 | 0.628 | 2.07 | 0.651 | 3.28
13 | CCGACTGGGGCAAGGTTACCAGAACGCACAGCCA | 0.168 | 0.506 | -0.288 | 0.501 | -1.15 | 1.97 | 2.79 | 3.43 | 0.792 | 2.68 | 2.21 | 3.49 | -0.808 | -1.44 | 0.502 | 0.259 | 0.151 | 0.58 | -0.644 | 1.63
14 | GCTCGGAGGACAAGGTCAGATCTTTGTCCGTAGA | 2.14 | 2.12 | -0.175 | 1.87 | -0.0535 | 2.68 | 0.835 | 1.44 | -0.124 | 0.769 | -0.309 | 0.755 | -0.782 | -0.686 | 0.86 | 1.87 | -0.322 | 2.22 | -0.579 | 3.52
15 | CTCGACAGGTCGGTTGAGGTGAGTATACGGATAA | 1.43 | -0.211 | -0.296 | -0.278 | -0.791 | 0.423 | 0.166 | -0.237 | -0.356 | -0.324 | -0.656 | 0.236 | -0.149 | -0.718 | -0.0437 | 0.653 | -0.282 | 0.493 | -0.539 | 0.905
